# Test results reported in PubChem BioAssay (NCATS).
# Inconclusive results are not listed. A number with no mark means an inactive call. Calls of active or inactive are those of the source. The call rests on the fitted dose curve; in most records, active means well fitted inhibition curve with a large enough effect; inconclusive means small, poorly fitted or top-dose-only effect; inactive means flat fitted curve, though single readings scatter.
# Target: Glutathione peroxidase 1 (Homo sapiens) (UniProt P07203)
# Sequence (P07203 whole entry, looked up): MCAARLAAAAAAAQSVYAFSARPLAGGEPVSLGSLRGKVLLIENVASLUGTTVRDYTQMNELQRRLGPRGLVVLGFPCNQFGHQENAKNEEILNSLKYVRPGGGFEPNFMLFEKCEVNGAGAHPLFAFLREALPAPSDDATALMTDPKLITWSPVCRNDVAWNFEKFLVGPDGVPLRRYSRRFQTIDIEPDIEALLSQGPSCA
# Experiment: Primary qHTS Assay for Inhibitors of Recombinant Selenoprotein Glutathione Peroxidase 1 (GPX1) (AID 1845191); further: nearly all actives have a fitted effect of over 65% in size
# Conditions: recombinant GPX1, GR-coupled NADPH fluorescence, 15 min; series mostly up to 48.8 µM; activity, negative = inhibition: at the top concentration
# Procedure, shortened: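 10 nM GPX1 + cpd, 30 min RT; start w/ 1 mM GSH, 0.5 mM cumene hydroperoxide, 0.5 mM NADPH, 100 nM GR, 0.01% BSA; buffer 50 mM Tris-HCl pH 7.5, 2 mM EDTA, 150 mM NaCl; Fl 340/450, 0 & 15 min.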
# On the % scale 0 is the no-effect control and ±100 the full control effect.
Compound,"activity, negative = inhibition",Potency,outcome
COc1ccc(-c2csc(NC(=O)[C@H]3CCCCN3S(=O)(=O)c3ccc(C)cc3)n2)cc1,-22.2%,–,–
O=C(O)C1=CO[C@@H](O[C@@H]2O[C@H](CO)[C@@H](O)[C@H](O)[C@H]2O)[C@@H]2C(CO)=CC[C@H]12,–,inactive,–
C=C1C(=O)O[C@H]2/C=C(/C)[C@@H](OC(C)=O)C/C=C(\C)C[C@@H](OC(=O)/C(=C/C)COC(=O)/C(=C/C)CO)[C@@H]12,–,–,inactive [at 27.7 µM]
Oc1ccc(-c2cnc3ccc(NCc4ccco4)nn23)cc1,–,–,inactive
COC(=O)c1cc2c(C(F)(F)F)cc(-c3ccccc3)cc2n1O,-17.4%,–,–
COc1cc(OC)c2c(=O)[nH]c(-c3cc(C)c(OCCO)c(C)c3)nc2c1,–,inactive,–
C=C1C(=O)OC2C1CCC1(C)C(O)CC=C(C)C21 (stereo not given),-1.32%,–,–
CO[C@H]1[C@@H](O)[C@H](O[C@H]2CC[C@@]3(C)C(CCC4C3CC[C@]35COC6(COC(=O)C6)C3CCC45O)C2)O[C@@H](C)[C@@H]1OC1OC(CO)C(OC2OC(CO)C(O)C(O)C2O)C(O)C1O (stereo not given in full),-2.58% [at 15.3 µM],–,–
Fc1ccc(-c2cncc(CN3CCN(c4cccc5c4OCCO5)CC3)c2)cc1,-15.5%,–,–
CC(C)C[C@H](C(=O)O)c1cc(-c2ccc(C(F)(F)F)cc2)cc(-c2ccc(C(F)(F)F)cc2)c1,–,–,inactive
COc1cc(/C=C2\CC[C@H]3COC[C@@H](c4cc(F)c(F)c(F)c4)N3C2=O)ccc1-n1cnc(C)c1,-17.7%,–,–
CC(C)(CNC(=O)c1cccc(-c2noc(C(F)(F)F)n2)c1)c1coc(-c2ccccc2)n1,2.28%,–,–
C=C1CC[C@@H]2[C@](C)(CO)[C@H](O)CC[C@@]2(C)[C@@H]1CC(=O)C1=CCOC1=O,-19.4% [at 27.7 µM],–,–
O=C(Nc1ccc(C(O)(C(F)(F)F)C(F)(F)F)cc1)c1ccc(C(F)(F)F)cc1,1.27%,–,–
COC1=CC(=O)O/C1=C(/OC)[C@@H]1O[C@H]1c1ccccc1,–,–,inactive
COc1ccc(C2(N(C)C(=O)c3ccc(NC(=O)c4ccco4)cc3)CCOCC2)cc1,-14.3%,–,–
C[C@@H]1CC[C@]2(C(=O)O)CC[C@]3(C)C(=CCC4[C@@]5(C)CC[C@H](O)[C@](C)(C(=O)O)C5CC[C@]43C)C2[C@]1(C)O (stereo not given in full),-11.4% [at 27.7 µM],–,–
CN(C)c1ccnc2sc3c(=O)n(N4CCCCCC4)cnc3c12,–,–,inactive

Compound,"activity, negative = inhibition",Potency,outcome
COCCCNC(=O)c1ccc(Cn2c(=O)c3ccccc3n(Cc3ccc(C(C)C)cc3)c2=O)cc1,–,–,inactive
O=C(Nc1ccc(Cl)cc1)c1ccccc1NCc1ccncc1,–,–,inactive
C[C@@H]1C[C@H]2O[C@@]3(O[C@@H]2C(C)(C)O)C(O)[C@@]2(C)C4CCC5C(C)(C)[C@@H](O[C@H]6OC[C@H](O)[C@@H](O)[C@@H]6O)CC[C@@]56C[C@@]46CC[C@]2(C)C13 (stereo not given in full),–,–,inactive [at 15.3 µM]
CC(=O)C=C=C1C(C)(C)CC(O)CC1(C)O[C@@H]1O[C@H](CO[C@H]2OC[C@](O)(CO)[C@H]2O)[C@@H](O)[C@H](O)[C@H]1O (stereo not given in full),–,–,inactive [at 27.7 µM]
Nc1ncnc2c1c(-c1ccc(Cl)cc1)nn2-c1cccc(-c2cnnn2Cc2cccc(-c3ccccc3)c2)c1,-2.67%,–,–
Cc1nc(C(=O)N2CCC[C@H]2Cc2nnc(-c3ccccc3)o2)c(-c2ccccc2F)s1,4.55%,–,–
COc1cc2ncnc(Nc3cccc(I)c3)c2cc1OC,–,–,inactive
C=C1C(=O)O[C@@H]2[C@H]1CC(=O)[C@H](C)[C@@](O)(C(=O)/C=C/C)[C@H]2OC(=O)C(C)CC (stereo not given in full),–,–,inactive [at 27.7 µM]
CCC(CC)(NC(=O)C(C)C)C(=O)N[C@@H](CCCN=C(N)N)C(=O)NC1(C(=O)NC(c2ccc(F)cc2)c2ccc(F)cc2)CCCC1,-21.1%,–,–
C=C1CCC2C(C)(C)CCCC2(C)C1CC/C(C)=C\CO (stereo not given),3.51%,–,–
CCc1ccccc1OC[C@@H](O)CN[C@H]1CCCc2ccccc21,–,–,inactive
COc1cc(-c2nc(N[C@H](CO)Cc3ccccc3)ccc2C(=O)NCCOc2ccccc2)cc(OC)c1OC,–,–,inactive
CC(C)(C)Sc1c(CC(C)(C)C(=O)O)n(Cc2ccc(Cl)cc2)c2ccc(OCc3ccc4ccccc4n3)cc12,–,inactive,–
CC(=O)O[C@H]1CC2C(COC(=O)CC(C)C)=CO[C@@H](OC(=O)CC(C)C)C2[C@]12CO2 (stereo not given in full),-1.07% [at 27.7 µM],–,–
O=C1COc2nccc(-c3ccccc3F)c2CN1Cc1cc(C(F)(F)F)cc(C(F)(F)F)c1,–,–,inactive
CC(C)(O)c1ccn2c(-c3ccc(F)c(-c4ccc(F)cc4C#N)c3)cnc2c1F,-0.839%,–,–
C[C@@H](Nc1ncnc2[nH]c(-c3ccc(O)cc3)cc12)c1ccccc1,-6.14%,–,–
